From PubChem BioAssay (Tox21) come the findings set out here.

Several values for one entry are separate records, joined by “and”; a condition that tells them apart may be missing. Equal values may be shown once. Inconclusive results are not listed. Where a call stands in place of a potency, no number is given. Where a structure was tested more than once in an assay, its records may differ in their call. Activity calls are given as the source filed them. The call rests on the fitted dose curve; in most records, active means well fitted curve in the direction sought with a large enough effect in the repeat runs; inconclusive means weak or mixed curves; inactive means no such curve, though single readings can be large; an effect the other way counts as inactive or inconclusive.

One experiment is described as follows: qHTS assay to identify small molecule HDAC inhibitors - cell viability counter screen (AID 1259365). Further: nearly all actives have a fitted effect of over 50% in size. As to conditions: HCT-116 viability, CellTiter-Glo ATP luminescence, 2 h; series mostly up to 92.4 µM. The procedure, abridged:
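HCT-116 wild-type, overnight attachment; 2hr drug exposure, 37C; CellTiter-Glo luminescent ATP readout after 30min RT.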
With `NC(CSCC(=O)O)C(=O)O` (stereo not drawn), the result was inactive.

Consider `O=C(O)CNC(=O)c1ccc([N+](=O)[O-])cc1`, for which the outcome was inactive.

As to `N=C(N)c1ccc(OCCCOc2ccc(C(=N)N)cc2)cc1`, the outcome was inactive.

Regarding `CCCCCCCCCCCCCCCCC`, the result was inactive.

As to `CN(C)CCCNCCCN(C)C`, the compound was classed as inactive.

With `COc1ccc2c(c1)c(CC(=O)OCC(=O)O)c(C)n2C(=O)c1ccc(Cl)cc1`, the call was inactive.

As to `CCCCOCCOCCOCCCC`, the compound was called inactive.

For the compound `COC(C)(C)CCCC(C)CC=O` (stereo not drawn), the compound was called inactive.

`CCCN1CCCC[C@H]1C(=O)Nc1c(C)cccc1C`: the compound was classed as inactive.

`O=C(O)CCCl`: the compound was called inactive.

Take `COc1nc(N)nc2c1ncn2[C@@H]1O[C@H](CO)[C@@H](O)[C@@H]1O`: the result was inactive.

As for `C1OCOCO1`, the call was inactive.

On to `Cc1cc2c(cc1S(N)(=O)=O)S(=O)(=O)CCC2`, for which the outcome was inactive.

For `O=c1n(CCO)c(=O)n(CCO)c(=O)n1CCO`, the compound was classed as inactive.

Take `CCCCCCCCCCCCN(CCCCCCCCCCCC)CCCCCCCCCCCC`: the compound was called inactive.

As for `CCS(=O)(=O)c1ccc(OC)c(C(=O)OC)c1`, the compound was called inactive.

In the case of `N=C(N)c1ccccc1`, the compound was classed as inactive.

`CN1C(=O)N(C)C(O)C1O` (stereo not drawn): the compound was called inactive.

Consider `CC(C)NC(=O)NC(C)C`, for which the outcome was inactive.

`Brc1c(NC2=NCCN2)ccc2nccnc12`: the result was inactive.

Consider `CN(C(=O)c1c(O)c2ccccc2n(C)c1=O)c1ccccc1`, for which the call was inactive.

`CC(C)NCCCC1(C(N)=O)c2ccccc2-c2ccccc21`: the compound was called inactive.

As for `C=C(C)C(=O)OCCCCCCCC(C)C`, the result was inactive.

Regarding `CC(NC(CCc1ccccc1)C(=O)O)C(=O)N1C(=O)N(C)CC1C(=O)O` (stereo not drawn), the compound was called inactive.

With `CCOC(=O)[C@H](CCc1ccccc1)N[C@@H](C)C(=O)N1[C@H](C(=O)O)C[C@@H]2CCC[C@@H]21`, the compound was called inactive.

Regarding `O=Cc1cccc([N+](=O)[O-])c1`, the compound was called inactive.

In the case of `CC/C=C\CC/C=C/C(OCC)OCC`, the compound was called inactive.

Turning to `CCCCCSCCCCC`, the call was inactive.

For `CCOC(=O)CC(C)=O`, the call was inactive.

As to `Cn1cc(S(C)=O)c(=O)c2ccc(F)cc21` (stereo not drawn), the compound was called inactive.

As to `CC(C)CCCC(C)N` (stereo not drawn), the compound was called inactive.

For the compound `COC(=O)c1ccc(C)cc1C1=NC(C)(C(C)C)C(=O)N1` (stereo not drawn), the compound was classed as inactive.

For `CC(C)(O)C(=O)c1ccccc1`, the compound was classed as inactive.

Take `N#Cc1ccc(C2CCCc3cncn32)cc1` (stereo not drawn): the outcome was inactive.

As for `C[C@@H]1CCN(C(=O)[C@H](CCCN=C(N)N)NS(=O)(=O)c2cccc3c2NC[C@H](C)C3)[C@@H](C(=O)O)C1`, the call was inactive.

Another experiment is described as follows: qHTS assay to identify small molecule agonists of the sonic hedgehog signaling (Shh) pathway - cell viability counter screen (AID 1259366). Further: nearly all actives have a fitted effect of over 50% in size. As to conditions: NIH/3T3 Gli1-Luc viability, CellTiter-Fluor, 24 h; series mostly up to 92.4 µM. In short, it runs like this:
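Compounds in DMSO were pin-transferred onto 3T3 Gli1-Luc cells that had settled 4hr; plates then stood 24hr at 37C and 5% CO2. One hour before the end, CellTiter-Fluor was added and fluorescence recorded.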
For orientation: In qHTS, concentration-response curves come from the screen itself.
In the case of `NC(CSCC(=O)O)C(=O)O` (stereo not drawn), the Potency entry is “inactive”.

In the case of `O=C(O)CNC(=O)c1ccc([N+](=O)[O-])cc1`, the Potency entry was “inactive”.

`N=C(N)c1ccc(OCCCOc2ccc(C(=N)N)cc2)cc1`: the Potency result was “inactive”.

Regarding `CCCCCCCCCCCCCCCCC`, the Potency entry is “inactive”.

Consider `CN(C)CCCNCCCN(C)C`, for which the Potency result was “inactive”.

As for `COc1ccc2c(c1)c(CC(=O)OCC(=O)O)c(C)n2C(=O)c1ccc(Cl)cc1`, the Potency result was “inactive”.

Turning to `CCCCOCCOCCOCCCC`, the Potency result is “inactive”.

Regarding `COC(C)(C)CCCC(C)CC=O` (stereo not drawn), the Potency result is “inactive”.

In the case of `CCCN1CCCC[C@H]1C(=O)Nc1c(C)cccc1C`, the Potency entry was “inactive”.

Regarding `O=C(O)CCCl`, the Potency entry is “inactive”.

Take `COc1nc(N)nc2c1ncn2[C@@H]1O[C@H](CO)[C@@H](O)[C@@H]1O`: the Potency result was “inactive”.

Take `C1OCOCO1`: the Potency result is “inactive”.

With `Cc1cc2c(cc1S(N)(=O)=O)S(=O)(=O)CCC2`, the Potency result is “inactive”.

As to `O=c1n(CCO)c(=O)n(CCO)c(=O)n1CCO`, the Potency entry is “inactive”.

In the case of `CCCCCCCCCCCCN(CCCCCCCCCCCC)CCCCCCCCCCCC`, the Potency entry is “inactive”.

For the compound `CCS(=O)(=O)c1ccc(OC)c(C(=O)OC)c1`, the Potency result is “inactive”.

For `N=C(N)c1ccccc1`, the Potency result was “inactive”.

As to `CN1C(=O)N(C)C(O)C1O` (stereo not drawn), the Potency entry is “inactive”.

In the case of `CC(C)NC(=O)NC(C)C`, the Potency result was “inactive”.

Take `Brc1c(NC2=NCCN2)ccc2nccnc12`: the Potency result is “inactive”.

`CN(C(=O)c1c(O)c2ccccc2n(C)c1=O)c1ccccc1`: the Potency result was “inactive”.

As for `CC(C)NCCCC1(C(N)=O)c2ccccc2-c2ccccc21`, the Potency result was “inactive”.

Consider `CC(NC(CCc1ccccc1)C(=O)O)C(=O)N1C(=O)N(C)CC1C(=O)O` (stereo not drawn), for which the Potency result was “inactive”.

In the case of `CCOC(=O)[C@H](CCc1ccccc1)N[C@@H](C)C(=O)N1[C@H](C(=O)O)C[C@@H]2CCC[C@@H]21`, the Potency entry was “inactive”.

Consider `O=Cc1cccc([N+](=O)[O-])c1`, for which the Potency entry is “inactive”.

Regarding `CC/C=C\CC/C=C/C(OCC)OCC`, the Potency entry is “inactive”.

On to `CCCCCSCCCCC`, for which the Potency result is “inactive”.

`CCOC(=O)CC(C)=O`: the Potency entry was “inactive”.

For the compound `Cn1cc(S(C)=O)c(=O)c2ccc(F)cc21` (stereo not drawn), the Potency result is “inactive”.

For `CC(C)CCCC(C)N` (stereo not drawn), the Potency result was “inactive”.

For the compound `COC(=O)c1ccc(C)cc1C1=NC(C)(C(C)C)C(=O)N1` (stereo not drawn), the Potency entry is “inactive”.

In the case of `CC(C)(O)C(=O)c1ccccc1`, the Potency result was “inactive”.

Take `N#Cc1ccc(C2CCCc3cncn32)cc1` (stereo not drawn): the Potency entry is “inactive”.

`C[C@@H]1CCN(C(=O)[C@H](CCCN=C(N)N)NS(=O)(=O)c2cccc3c2NC[C@H](C)C3)[C@@H](C(=O)O)C1`: the Potency entry is “inactive”.

A further experiment is described as follows: qHTS assay to identify small molecule antagonists of the sonic hedgehog signaling (Shh) pathway - cell viability counter screen (AID 1259367). Further: nearly all actives have a fitted effect of over 55% in size. Further: potency means the concentration at half of the fitted maximal effect. The note with it: NIH/3T3 Gli1-Luc viability, CellTiter-Fluor, 24 h; series mostly up to 42.5 µM. The procedure, abridged:
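Cytotoxicity was assessed in parallel with Shh reporter activity by measuring live-cell protease fluorescence (CellTiter-Fluor) in NIH/3T3 cells stably carrying Gli1-Luc, treated with compound under conditioned medium stimulation for 23 hr plus 1 hr reagent incubation.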
In the case of `NC(CSCC(=O)O)C(=O)O` (stereo not drawn), the Potency entry was “inactive”.

In the case of `O=C(O)CNC(=O)c1ccc([N+](=O)[O-])cc1`, the Potency result was “inactive”.

Regarding `N=C(N)c1ccc(OCCCOc2ccc(C(=N)N)cc2)cc1`, the Potency result is “inactive”.

Turning to `CCCCCCCCCCCCCCCCC`, the Potency result is “inactive”.

Turning to `CN(C)CCCNCCCN(C)C`, the Potency entry is “inactive”.

As to `COc1ccc2c(c1)c(CC(=O)OCC(=O)O)c(C)n2C(=O)c1ccc(Cl)cc1`, the Potency result was “inactive”.

Turning to `CCCCOCCOCCOCCCC`, the Potency entry is “inactive”.

Consider `COC(C)(C)CCCC(C)CC=O` (stereo not drawn), for which the Potency result is “inactive”.

For the compound `CCCN1CCCC[C@H]1C(=O)Nc1c(C)cccc1C`, the Potency entry was “inactive”.

For `O=C(O)CCCl`, the Potency entry is “inactive”.

Regarding `COc1nc(N)nc2c1ncn2[C@@H]1O[C@H](CO)[C@@H](O)[C@@H]1O`, the Potency entry is “inactive”.

As for `C1OCOCO1`, the Potency entry is “inactive”.

As to `Cc1cc2c(cc1S(N)(=O)=O)S(=O)(=O)CCC2`, the Potency entry was “inactive”.

Regarding `O=c1n(CCO)c(=O)n(CCO)c(=O)n1CCO`, the Potency entry is “inactive and 54.5 µM (active)”.

`CCCCCCCCCCCCN(CCCCCCCCCCCC)CCCCCCCCCCCC`: the Potency result was “inactive”.

With `CCS(=O)(=O)c1ccc(OC)c(C(=O)OC)c1`, the Potency result was “inactive”.

`N=C(N)c1ccccc1`: the Potency result is “inactive”.

Take `CN1C(=O)N(C)C(O)C1O` (stereo not drawn): the Potency result is “inactive”.

Regarding `CC(C)NC(=O)NC(C)C`, the Potency entry is “inactive”.

On to `Brc1c(NC2=NCCN2)ccc2nccnc12`, for which the Potency entry is “inactive”.

As for `CN(C(=O)c1c(O)c2ccccc2n(C)c1=O)c1ccccc1`, the Potency entry is “inactive”.

With `CC(C)NCCCC1(C(N)=O)c2ccccc2-c2ccccc21`, the Potency entry is “inactive”.

On to `CC(NC(CCc1ccccc1)C(=O)O)C(=O)N1C(=O)N(C)CC1C(=O)O` (stereo not drawn), for which the Potency result was “inactive”.

With `CCOC(=O)[C@H](CCc1ccccc1)N[C@@H](C)C(=O)N1[C@H](C(=O)O)C[C@@H]2CCC[C@@H]21`, the Potency entry is “inactive”.

`O=Cc1cccc([N+](=O)[O-])c1`: the Potency result is “inactive”.

Regarding `CC/C=C\CC/C=C/C(OCC)OCC`, the Potency entry was “inactive”.

In the case of `CCCCCSCCCCC`, the Potency result is “inactive”.

Regarding `CCOC(=O)CC(C)=O`, the Potency entry is “inactive”.

Take `Cn1cc(S(C)=O)c(=O)c2ccc(F)cc21` (stereo not drawn): the Potency result is “inactive”.

As for `CC(C)CCCC(C)N` (stereo not drawn), the Potency entry is “inactive”.

Take `COC(=O)c1ccc(C)cc1C1=NC(C)(C(C)C)C(=O)N1` (stereo not drawn): the Potency result is “inactive”.

On to `CC(C)(O)C(=O)c1ccccc1`, for which the Potency entry is “inactive”.

Turning to `N#Cc1ccc(C2CCCc3cncn32)cc1` (stereo not drawn), the Potency result is “inactive”.

For `C[C@@H]1CCN(C(=O)[C@H](CCCN=C(N)N)NS(=O)(=O)c2cccc3c2NC[C@H](C)C3)[C@@H](C(=O)O)C1`, the Potency result was “inactive”.
